# Laboratory results reported in PMC5540273 (PLoS ONE, 2017).
# Tested on: MARK3
# Conditions: concentration: 1 μM,replicates: in singlicate; n = 1
# 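Also: KINOMEscan kinase panel screen.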
row,SMILES,%Inh [%]
1,Cl.Nc1n[nH]c2cc(-c3ccccn3)ccc12 [GSK2189892],10
2,Cn1ccc2ncnc(Oc3ccc(NC(=O)Nc4cnn(C(C)(C)C)c4)c(Cl)c3)c21,0
3,Cn1ccc2ncnc(Oc3ccc(NC(=O)Nc4cncc(C(F)(F)F)c4)c(Cl)c3)c21,0
4,CCN1CCN(CCCC(=O)Nc2n[nH]c3nc(-c4ccc(O)cc4)c(Br)cc23)CC1 [SB-731579],0
5,CC(C)c1nc(-c2cccc(NS(=O)(=O)c3ccccc3)c2)c(-c2ccnc(Nc3ccc4c(c3)CN(C)CC4)n2)s1 [GSK1649598],14
6,C[C@@H]1CNc2c(sc3ccc4nc(-c5ccncc5)ccc4c23)C(=O)N1,0
7,COc1cccc(OC)c1C(=O)Nc1cccc(-c2nn3ccccc3c2-c2ccnc(Nc3cccc(F)c3)n2)c1 [GSK361065],7
8,Cc1cccc(-c2nc(Nc3ccncc3)c3sccc3n2)n1 [GW869641],20
9,c1ccc(Oc2ccc(Nc3ccnc4ccc(-c5ccccn5)cc34)cc2)cc1 [GW407034],0
10,C[C@@H](Oc1cc(-n2cnc3cc(-c4cnn(C)c4)ccc32)sc1C(N)=O)c1ccccc1Cl [GSK580432],82
11,CS(=O)(=O)c1cccc(CNc2nc(Nc3ccc4c(c3)[C@@H]3C[C@@H]4CNC3=O)ncc2C(F)(F)F)c1,67
12,COc1cccc(CNC(=O)NC2CCN(c3ccnc(Nc4cc(OC)c(OC)c(OC)c4)n3)C2)c1 (stereo not drawn) [GSK1379765],0
13,Cc1nnc(-c2ccc3occ(-c4ccc(S(C)=O)cc4)c3n2)o1 (stereo not drawn),0
14,COc1cc2ncn(-c3cc(OCC4CCCCC4)c(C(N)=O)s3)c2cc1OC [GSK204559],0
15,CC(=O)Nc1nc2cnc(Nc3cc(NC(=O)c4cccc(CC(C)(C)C#N)c4)ccc3C)nc2s1,0
16,CN(c1ccc2c(c1)nc(NCc1ccc(F)cc1)n2C)c1ccnc(Nc2ccc(CS(C)(=O)=O)cc2)n1.Cl [GW813244],0
17,Cc1ccc(C(=O)Nc2ccc(Oc3ccc4nc(NC(=O)C5CC5)cn4c3)c(F)c2)c(=O)n1-c1ccccc1,32
18,COc1cc2c(Nc3ccc(NC(=O)c4ccccc4)cc3)ncnc2cc1OCCCN1CCOCC1 [GSK301329],0
19,N#Cc1cccc(C(=O)NC2CCN(c3ccnc(Nc4ccc(F)cc4)n3)C2)c1 (stereo not drawn) [GSK1379708],0
20,O=C(NOCC1CC1)c1cc(Br)c(F)c(F)c1Nc1ccc(I)cc1Cl,0
21,COc1cc2nccc(Nc3ccc(Oc4ccccc4)cc3)c2cc1OC.Cl [GI261656],0
22,O=C(Nc1cccc(C(F)(F)F)c1)c1cccc(Oc2ccc3nccn3n2)c1,9
23,CN(c1ccccc1CNc1nc(Nc2ccc3c(c2)CC(=O)N3)ncc1C(F)(F)F)S(C)(=O)=O,80

# Tested on: MARK4
# Conditions: concentration: 1 μM,replicates: in singlicate; n = 1
row,SMILES,%Inh [%]
1,CSc1nccc(-c2c(-c3ccc(F)cc3)ncn2CCCN2CCOCC2)n1.Cl [SB-217146],20
2,NC(=O)c1ccc(-c2cc3ncnc(SCC(=O)O)c3s2)cc1,0
3,COc1cccc(C2=C(Nc3cccc(Cl)c3)C(=O)NC2=O)c1 [SB-341556],0
4,Cn1ccc2ncnc(Oc3ccc(NC(=O)Nc4ccnc(C(F)(F)F)c4)c(Cl)c3)c21,0
5,Cc1n[nH]c2cc(Nc3ccnc(Nc4cccc(CN5CCOCC5)c4)n3)ccc12 [GW682569],0
6,COC(=O)c1cccc(NC(=O)NC2CCN(c3ccnc(NCc4ccc(F)cc4)n3)CC2)c1 [GSK1379860],0
7,CS(=O)c1ccc(-c2coc3ccc(-c4n[nH]c(=O)o4)cc23)cc1 (stereo not drawn),22
8,Cc1cccc2c(-c3ccncc3)c(-c3ccc(F)cc3)nn12.Cl [GW461487],0
9,FC(F)(F)c1cc(Br)cc(Nc2nccc(-c3cnn4ncccc34)n2)c1 [GW810578],0
10,O=C1NCCc2[nH]c(-c3ccncc3)cc21,11
11,C[C@@H](Oc1cc(-n2cnc3cc(-c4ccncc4)ccc32)sc1C(N)=O)c1ccccc1Cl [GSK479719],12
12,NC(=O)Nc1sc(-c2ccc(F)cc2)cc1C(N)=O [GW789449],1
13,O=C(Nc1ccc(Oc2ccc3nc(NC(=O)C4CC4)cn3n2)c(F)c1)c1cccn(-c2ccccc2)c1=O,0
14,Cc1ccc(CC(=O)N2CCc3cc(-c4cn(C)c5ncnc(N)c45)ccc32)cc1 [GSK2634758],12
15,Cl.Nc1n[nH]c2cc(-c3ccccn3)ccc12 [GSK2189892],0
16,Cn1ccc2ncnc(Oc3ccc(NC(=O)Nc4cnn(C(C)(C)C)c4)c(Cl)c3)c21,16
17,Cn1ccc2ncnc(Oc3ccc(NC(=O)Nc4cncc(C(F)(F)F)c4)c(Cl)c3)c21,11
18,CCN1CCN(CCCC(=O)Nc2n[nH]c3nc(-c4ccc(O)cc4)c(Br)cc23)CC1 [SB-731579],14
19,CC(C)c1nc(-c2cccc(NS(=O)(=O)c3ccccc3)c2)c(-c2ccnc(Nc3ccc4c(c3)CN(C)CC4)n2)s1 [GSK1649598],3

row,SMILES,%Inh [%]
1,C[C@@H]1CNc2c(sc3ccc4nc(-c5ccncc5)ccc4c23)C(=O)N1,0
2,COc1cccc(OC)c1C(=O)Nc1cccc(-c2nn3ccccc3c2-c2ccnc(Nc3cccc(F)c3)n2)c1 [GSK361065],14
3,Cc1cccc(-c2nc(Nc3ccncc3)c3sccc3n2)n1 [GW869641],30
4,c1ccc(Oc2ccc(Nc3ccnc4ccc(-c5ccccn5)cc34)cc2)cc1 [GW407034],0
5,C[C@@H](Oc1cc(-n2cnc3cc(-c4cnn(C)c4)ccc32)sc1C(N)=O)c1ccccc1Cl [GSK580432],59
6,CS(=O)(=O)c1cccc(CNc2nc(Nc3ccc4c(c3)[C@@H]3C[C@@H]4CNC3=O)ncc2C(F)(F)F)c1,44
7,COc1cccc(CNC(=O)NC2CCN(c3ccnc(Nc4cc(OC)c(OC)c(OC)c4)n3)C2)c1 (stereo not drawn) [GSK1379765],1
8,Cc1nnc(-c2ccc3occ(-c4ccc(S(C)=O)cc4)c3n2)o1 (stereo not drawn),0
9,COc1cc2ncn(-c3cc(OCC4CCCCC4)c(C(N)=O)s3)c2cc1OC [GSK204559],26
10,CC(=O)Nc1nc2cnc(Nc3cc(NC(=O)c4cccc(CC(C)(C)C#N)c4)ccc3C)nc2s1,8
11,CN(c1ccc2c(c1)nc(NCc1ccc(F)cc1)n2C)c1ccnc(Nc2ccc(CS(C)(=O)=O)cc2)n1.Cl [GW813244],8
12,Cc1ccc(C(=O)Nc2ccc(Oc3ccc4nc(NC(=O)C5CC5)cn4c3)c(F)c2)c(=O)n1-c1ccccc1,15
13,COc1cc2c(Nc3ccc(NC(=O)c4ccccc4)cc3)ncnc2cc1OCCCN1CCOCC1 [GSK301329],0
14,N#Cc1cccc(C(=O)NC2CCN(c3ccnc(Nc4ccc(F)cc4)n3)C2)c1 (stereo not drawn) [GSK1379708],16
15,O=C(NOCC1CC1)c1cc(Br)c(F)c(F)c1Nc1ccc(I)cc1Cl,0
16,COc1cc2nccc(Nc3ccc(Oc4ccccc4)cc3)c2cc1OC.Cl [GI261656],0
17,O=C(Nc1cccc(C(F)(F)F)c1)c1cccc(Oc2ccc3nccn3n2)c1,100
18,CN(c1ccccc1CNc1nc(Nc2ccc3c(c2)CC(=O)N3)ncc1C(F)(F)F)S(C)(=O)=O,67
